Compounds with a hit are over-represented: about 2.2% of the library has one in this group of screens.
PGC1a acetyl inh: PGC1a acetylation modulation, inhibitor mode | U2OS PGC1a acetylation, AlphaScreen anti-acetyl-lysine; with virally co-expressed GCN5 acetyltransferase | inhibition, % at 15.6 µM | hit rate 0.17% among 350,000 | AID 651687;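 active means every replicate shows inhibition of at least 40%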
MITF TRPM1 inh: reduces MITF-dependent TRPM1 promoter luciferase signal. hit rate 0.83% among 330,000. SK-MEL-5 TRPM1 promoter luciferase, 24 h. inhibition, % at 12.5 µM. AID 488899;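 active means mean inhibition across replicates of 60% or more, whatever share of single replicates reaches that level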
EWS-Fli block: blocks EWS/Fli oncoprotein-driven transcription. inhibition, % at 12.6 µM. A673 NR0B1-luciferase reporter, viability-normalised. AID 651661. hit rate 0.67% among 350,000;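 active means mean inhibition of at least 50% after viability correction, with every replicate also passing that limit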;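 further: firefly luciferase signal divided by Alamar Blue viability fluorescence both relative to DMSO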
LMP1 NFkB inh: inhibitors of Epstein-Barr LMP1-induced NF-kappaB reporter; AID 504558; hit rate 0.69% among 350,000; inhibition, % at 12.5 µM; LMP1-induced NF-kappaB luciferase reporter cells, luminescence; in the data active means inhibition above about 41%
LGR2 antag: inhibitors of bursicon-induced Drosophila LGR2 receptor cAMP signaling; inhibition, % at 9.99 µM; HEK293 LGR2, CRE-luciferase, bursicon-stimulated, 4 h; hit rate 0.35% among 380,000; AID 720647;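 active means drop in luminescence signal, shown as inhibition above about 50% in the replicate tests, limit read from the data, passing the limit was not always enough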;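 further: agonist challenge used bursicon conditioned medium at about half maximal strength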
PAX8 inh HTS: PAX8 transcriptional activity inhibition. RMG-I TPO-luciferase reporter, SteadyGlo, 24 h. inhibition, % at 12.6 µM. hit rate 1.2% among 360,000. AID 652154;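 active means mean replicate inhibition at least 60% with every replicate also reaching 60%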;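 further: luciferase light reporting Pax8 driven TPO promoter activity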
Hits are given with their value; ! = a repeat was not active.

`C[C@H](CO)N1C[C@H](C)[C@@H](CN(C)Cc2ccc(Cl)c(Cl)c2)Oc2ccc(NS(=O)(=O)c3ccc(Cl)cc3)cc2CC1=O` gave PGC1a acetyl inh inactive, EWS-Fli block inactive, LGR2 antag inactive and PAX8 inh HTS 69.6.
`Cc1cc(C)nc(N2CCC(C(=O)NCc3ccco3)CC2)n1` gave PGC1a acetyl inh 94.9, MITF TRPM1 inh inactive and LMP1 NFkB inh inactive.
CC(C)(C)c1nn(-c2ccccc2)c2[nH]c(=O)c(CNCc3ccco3)cc12 was read as PGC1a acetyl inh inactive, MITF TRPM1 inh 67, LMP1 NFkB inh inactive and LGR2 antag inactive.
CNc1ccc(Br)cc(C(=O)/C=C/c2cccc(Cl)c2Cl)c1=O was read as MITF TRPM1 inh 81, EWS-Fli block inactive, LMP1 NFkB inh inconclusive, LGR2 antag inactive and PAX8 inh HTS inactive.
Screening CC1=NN(c2nc(N)nc(/C(C#N)=C/c3ccc([N+](=O)[O-])o3)n2)C(C)(C)C1 returned MITF TRPM1 inh 91.1, EWS-Fli block 70.0, LMP1 NFkB inh inactive, LGR2 antag inactive and PAX8 inh HTS inactive.
`CO[C@H]1CN(C)C(=O)c2cc(NC(=O)C3CC3)ccc2OC[C@@H](C)NC[C@@H]1C` gave PGC1a acetyl inh inactive, EWS-Fli block inactive, LGR2 antag inactive and PAX8 inh HTS inactive.
For COc1ccccc1C(=O)Nc1nc2ccccc2s1 the results were PGC1a acetyl inh inactive, MITF TRPM1 inh 80.7, EWS-Fli block 92.8, LMP1 NFkB inh 85.3, LGR2 antag 104.6 and PAX8 inh HTS 100.5.
For COc1ccc(OC(=O)N2CCOCC2)cc1 the results were MITF TRPM1 inh inactive, EWS-Fli block inactive, LMP1 NFkB inh inactive, LGR2 antag inactive and PAX8 inh HTS inactive.
`COc1cccc(-c2ccc(C3[C@@H]4CN(Cc5cccc(F)c5)C[C@H]3N4)cc2)c1` (some centres undefined) gave PGC1a acetyl inh 97!, EWS-Fli block inactive, LGR2 antag inactive and PAX8 inh HTS 75!.
C[C@@H]1CN([C@@H](C)CO)C(=O)c2cc(NS(=O)(=O)c3ccc(Cl)cc3)ccc2O[C@@H](C)CCCCO[C@H]1CN(C)C(=O)c1ccccc1 was read as PGC1a acetyl inh inactive, EWS-Fli block inactive, LGR2 antag inactive and PAX8 inh HTS inactive.
CCOC(=O)c1ccc(N=c2sc(C(=O)OC)cc(=O)n2Cc2ccco2)cc1 was read as MITF TRPM1 inh inactive, EWS-Fli block inactive, LMP1 NFkB inh inactive, LGR2 antag 70 and PAX8 inh HTS inactive.
Cn1c(=N)n(CC(=O)c2ccc(Cl)c(Cl)c2)c2ccccc21 was read as MITF TRPM1 inh inactive, EWS-Fli block 73, LMP1 NFkB inh inactive, LGR2 antag inactive and PAX8 inh HTS inactive.
Screening Cc1cc([N+](=O)[O-])nn1Cc1ccc(C(=O)N/N=C/c2ccc(F)cc2)cc1 returned PGC1a acetyl inh inactive, MITF TRPM1 inh inactive, EWS-Fli block inactive, LMP1 NFkB inh inactive and PAX8 inh HTS inactive.
Screening COC(=O)CSc1nnc([C@H](Cc2ccccc2)NC(=O)OC(C)(C)C)o1 returned PGC1a acetyl inh inactive, MITF TRPM1 inh inactive and LMP1 NFkB inh inactive.
Screening Oc1ccc2c(c1)oc1cc(O)ccc12 returned PGC1a acetyl inh inactive, MITF TRPM1 inh inactive and LMP1 NFkB inh inactive.
For CC(C)NC(=O)N1C[C@H]2[C@@H](c3ccccc31)[C@H](CO)N2C(=O)NC(C)C the results were PGC1a acetyl inh inactive, EWS-Fli block inactive, LGR2 antag inactive and PAX8 inh HTS inactive.
CCCC(=O)OCCNc1cc(Sc2nccn2C)c2nonc2c1[N+](=O)[O-] was read as MITF TRPM1 inh 101.0, LMP1 NFkB inh inactive, LGR2 antag inactive and PAX8 inh HTS inactive.
Oc1ccc(/C=N/NC(=S)Nc2cccnc2)cc1O was read as MITF TRPM1 inh inactive, EWS-Fli block inactive, LMP1 NFkB inh inactive, LGR2 antag inactive and PAX8 inh HTS inactive.
Screening O=C(/C=C/c1ccc2ccccc2n1)N1CCN(S(=O)(=O)c2ccccc2F)CC1 returned PGC1a acetyl inh inactive, MITF TRPM1 inh inactive, EWS-Fli block inactive, LMP1 NFkB inh inactive, LGR2 antag inactive and PAX8 inh HTS inactive.
For CO[C@H]1CN(C)C(=O)c2cc(NS(C)(=O)=O)ccc2OC[C@@H](C)N(Cc2ccccn2)C[C@@H]1C the results were PGC1a acetyl inh inactive, EWS-Fli block inactive and LGR2 antag inactive.
`Cc1ccc2cc3c(N)c(C(=O)N4CCOCC4)sc3nc2c1` gave PGC1a acetyl inh inactive, MITF TRPM1 inh inactive and LMP1 NFkB inh inactive.
`CC(C)C(=O)N1CCN(c2ccc(NC(=O)c3ccc4c(c3)OCCO4)cc2Cl)CC1` gave MITF TRPM1 inh inactive, LMP1 NFkB inh inactive and LGR2 antag 85.0.
For N#Cc1ccc(-c2ccc(C3[C@@H]4CN(C(=O)C5CC5)C[C@H]3N4)cc2)cc1 (some centres undefined) the results were PGC1a acetyl inh inactive, EWS-Fli block inactive, LGR2 antag 90 and PAX8 inh HTS 98.
Cc1csc(NC(=O)CSc2nc3[nH]c(=O)cc(O)c3s2)n1 was read as PGC1a acetyl inh inactive, MITF TRPM1 inh 87, EWS-Fli block inactive, LMP1 NFkB inh inactive, LGR2 antag inactive and PAX8 inh HTS inactive.
Screening O=C(C[C@H]1CC[C@H](NS(=O)(=O)c2ccccc2)[C@H](CO)O1)NCc1ccccc1F returned PGC1a acetyl inh inactive, EWS-Fli block inactive, LGR2 antag inactive and PAX8 inh HTS inactive.
Screening O=C(C[C@H]1C=C[C@@H](NC(=O)Nc2ccc(C(F)(F)F)cc2)[C@@H](CO)O1)NCCN1CCCC1 returned PGC1a acetyl inh inactive, EWS-Fli block inactive, LGR2 antag inactive and PAX8 inh HTS inactive.
C[C@H]1CN([C@@H](C)CO)C(=O)c2cc(C3=CCCCC3)cnc2O[C@@H]1CN(C)Cc1ccc(C(=O)O)cc1 was read as PGC1a acetyl inh inactive, EWS-Fli block inactive, LGR2 antag inactive and PAX8 inh HTS inactive.
Screening O=C(c1ccc(C(F)(F)F)cc1)C1CCCN(C(=O)CN2CCCC2=O)C1 (centres undefined) returned PGC1a acetyl inh inactive, MITF TRPM1 inh inactive, EWS-Fli block inactive, LMP1 NFkB inh inactive, LGR2 antag inactive and PAX8 inh HTS inactive.
For O=C(NC1CCCC1)[C@H]1[C@H](CO)[C@H]2Cn3c(cccc3=O)[C@H]2N1CC1CCOCC1 the results were PGC1a acetyl inh inactive, EWS-Fli block inactive and LGR2 antag inactive.
`Clc1ccc2oc3c(Cl)ncnc3c2c1` gave MITF TRPM1 inh 77, EWS-Fli block inactive, LMP1 NFkB inh inactive, LGR2 antag inactive and PAX8 inh HTS inactive.
`COC(=O)CN1C(=S)N(C)C(=O)C1CC(=O)Nc1ccccc1` (centres undefined) gave PGC1a acetyl inh inactive, MITF TRPM1 inh inactive, EWS-Fli block inactive, LMP1 NFkB inh inactive, LGR2 antag inactive and PAX8 inh HTS 115.

Source: PubChem BioAssay (Broad Institute)
